“And” between values parts separate entries of the source, which are not always exact repeats. Equal entries are not always repeated. Results filed as inconclusive are left out. More than one record can exist for a structure, and the calls need not agree. The source made the active and inactive calls. The calls were made as follows, unless noted: active = hit-call score of the fitted dose curve at least 0.9, where 1 is the maximum; inactive = score below 0.9.
Experiments:
[1] = read-out: Interleukin-8 (IL8), CXCL8 (gene 3576); test: BSK_3C_IL8: BioMAP Diversity Plus: 3C Assay for Interleukin-8 (IL8) Biomarker Activity (AID 2283020); settings: primary human endothelial cells (HUVEC); actives raise or lower the signal
Outline: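 Endothelial primary cells of human umbilical vein origin are dosed with chemical; after 24 h the IL-8 biomarker is measured by ELISA, and concentration–response is fitted in both directions versus DMSO.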

[2] = read-out: Monokine induced gamma interferon (MIG), CXCL9 (gene 4283); test: BSK_3C_MIG: BioMAP Diversity Plus: 3C Assay for Monokine induced gamma interferon (MIG) Biomarker Activity (AID 2283021); settings: primary human endothelial cells (HUVEC); actives raise or lower the signal;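 as to AC50: MIG protein level measured by immunoassay in the treated endothelial cultures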
Outline: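 Endothelial primary cells (human umbilical vein) are dosed with test chemical in the 3C system. MIG levels are measured by ELISA at 24 h and fitted in both directions relative to DMSO.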

[3] = BSK_3C_SRB: Viability Assessment in the BioMAP Diversity Plus: 3C Assay (AID 2283023); settings: primary human endothelial cells (HUVEC);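 also: fitted both ways against DMSO so a hit may be signal rise or drop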
Outline: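 Primary human umbilical vein endothelial cells in the 3C system were read 24 h after compound dosing. Total protein was stained with 0.1% sulforhodamine B after 10% TCA fixation and read at 560 nm, with bidirectional fitting against DMSO as baseline.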

[4] = BSK_3C_Vis: BioMAP Diversity Plus: 3C Assay for Morphology Visualization (AID 2283025); settings: primary human endothelial cells (HUVEC);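 also: fitted both ways so gain or loss versus DMSO counts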
Outline: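 Morphology read by light microscopy serves as a background control for the multiplexed 3C assay in human umbilical vein endothelial cells, taken 24 h after dosing, with DMSO as the negative control and bidirectional curve fitting.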

[5] = BSK_4H_SRB: Viability Assessment in the BioMAP Diversity Plus: 4H Assay (AID 2283027); settings: primary human endothelial cells (HUVEC);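 also: cells exposed to compound for 24 h before staining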;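 as to AC50: curves fitted both ways versus DMSO so AC50 may be loss or gain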
Outline: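 HUVEC, 24 h post-dose; 10% TCA fix, 0.1% SRB stain, A560 nm. Total protein = overt cytotoxicity, parallel to biomarker read. Bidirectional fit vs DMSO baseline.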

[6] = BSK_BE3C_SRB: Viability Assessment in the BioMAP Diversity Plus: BE3C Assay (AID 2283028); settings: primary human bronchial epithelial cells;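 as to AC50: fitted both ways so AC50 may mark signal gain or loss versus DMSO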
Outline: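 Human primary bronchial epithelial cells were exposed to test chemicals for 24 h. Total protein in parallel cultures was then measured by staining with 0.1% sulforhodamine B after 10% TCA fixation, with absorbance read at 560 nm. Activity was fitted bidirectionally against DMSO.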

[7] = read-out: Thrombomodulin, THBD (gene 7056); test: BSK_3C_Thrombomodulin: BioMAP Diversity Plus: 3C Assay for Thrombomodulin Biomarker Activity (AID 2283029); settings: primary human endothelial cells (HUVEC); actives raise or lower the signal
Outline: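 Endothelial cells from umbilical vein are dosed with test chemical and incubated 24 h. Thrombomodulin is then quantified by ELISA, with DMSO serving as negative control and activity baseline.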

[8] = read-out: Urokinase-type plasminogen activator receptor (uPAR), PLAUR (gene 5329); test: BSK_4H_uPAR: BioMAP Diversity Plus: 4H Assay for Urokinase-type plasminogen activator receptor (uPAR) Biomarker Activity (AID 2283030); settings: primary human endothelial cells (HUVEC); actives raise or lower the signal
Outline: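 Primary human umbilical vein endothelial cells were exposed to chemical for 24 h before cell-surface uPAR was quantified by ELISA. Activity was fitted bidirectionally against the DMSO negative control baseline.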

[9] = read-out: Vascular endothelial growth factor receptor 2 (Homo sapiens) (UniProt P35968); test: BSK_4H_VEGFRII: BioMAP Diversity Plus: 4H Assay for Vascular endothelial growth factor receptor 2 (VEGFR2) Biomarker Activity (AID 2283031); settings: primary human endothelial cells (HUVEC); actives raise or lower the signal;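 as to AC50: cell-surface VEGFR2 protein level quantified by ELISA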
Outline: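 Primary human umbilical vein endothelial cells in the BioMAP 4H system were dosed with test chemical, and 24 h later VEGFRII was measured by ELISA. Activity was fitted bidirectionally against DMSO as negative control and baseline.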

[10] = read-out: Human Leukocyte Antigen - DR isotype (HLADR), HLA-DRA (gene 3122); test: BSK_BE3C_HLADR: BioMAP Diversity Plus: BE3C Assay for Human Leukocyte Antigen - DR isotype (HLADR) Biomarker Activity (AID 2283032); settings: primary human bronchial epithelial cells; actives raise or lower the signal
Outline: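 Chemicals are dosed onto BE3C bronchial epithelial cultures of human origin and left 24 h. HLA-DR is then measured by ELISA, and the endpoint is fitted in both directions using DMSO as the activity baseline.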

[11] = read-out: Vascular cell adhesion molecule 1 (VCAM1), VCAM1 (gene 7412); test: BSK_4H_VCAM1: BioMAP Diversity Plus: 4H Assay for Vascular cell adhesion molecule 1 (VCAM1) Biomarker Activity (AID 2283033); settings: primary human endothelial cells (HUVEC); actives raise or lower the signal
Outline: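 Chemicals are added to primary human umbilical vein endothelial cells. After 24 h, VCAM-1 levels are measured by ELISA. Values come from bidirectional fitting referenced to DMSO.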

[12] = read-out: Interferon-gamma inducible Protein 10 (IP10), CXCL10 (gene 3627); test: BSK_BE3C_IP10: BioMAP Diversity Plus: BE3C Assay for Interferon-gamma inducible Protein 10 (IP10) Biomarker Activity (AID 2283034); settings: primary human bronchial epithelial cells; actives raise or lower the signal
Outline: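 IP-10 quantified by ELISA serves as the endpoint. Cells: primary human bronchial epithelium, read 24 h after compound addition. Activity is derived by bidirectional fitting with DMSO as negative control.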

[13] = read-out: Transforming growth factor beta 1 (TGFb1), TGFB1 (gene 7040); test: BSK_BE3C_TGFb1: BioMAP Diversity Plus: BE3C Assay for Transforming growth factor beta 1 (TGFb1) Biomarker Activity (AID 2283036); settings: primary human bronchial epithelial cells; actives raise or lower the signal
Outline: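 Bronchial epithelial primary cells are treated with test chemical, then TGF-b1 is quantified by ELISA after 24 hours. Values derive from bidirectional fitting against DMSO, with cytotoxicity checked by SRB staining in parallel cultures.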

[14] = read-out: Plasminogen activator inhibitor-1 (PAI1), SERPINE1 (gene 5054); test: BSK_BE3C_PAI1: BioMAP Diversity Plus: BE3C Assay for Plasminogen activator inhibitor-1 (PAI1) Biomarker Activity (AID 2283037); settings: primary human bronchial epithelial cells; actives raise or lower the signal
Outline: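 Values derive from bidirectional fitting against DMSO baseline of PAI-1 levels, measured by ELISA in human bronchial epithelial cells 24 h after compound addition.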

[15] = read-out: Urokinase-type plasminogen activator receptor (uPAR), PLAUR (gene 5329); test: BSK_BE3C_uPAR: BioMAP Diversity Plus: BE3C Assay for Urokinase-type plasminogen activator receptor (uPAR) Biomarker Activity (AID 2283039); settings: primary human bronchial epithelial cells; actives raise or lower the signal
Outline: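 Steps: dose human primary bronchial epithelial cells, incubate 24 h, measure uPAR by ELISA, then fit gain- or loss-of-signal response bidirectionally relative to DMSO.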

[16] = read-out: Matrix Metallopeptidase 1 (MMP1), MMP1 (gene 4312); test: BSK_BE3C_MMP1: BioMAP Diversity Plus: BE3C Assay for Matrix Metallopeptidase 1 (MMP1) Biomarker Activity (AID 2283024); settings: primary human bronchial epithelial cells; actives raise or lower the signal
Outline: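 MMP1 signal, measured by ELISA after a 24 h chemical exposure of human primary bronchial epithelial cells, is analysed with bidirectional fitting using DMSO as negative control.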

[17] = read-out: Monokine induced gamma interferon (MIG), CXCL9 (gene 4283); test: BSK_BE3C_MIG: BioMAP Diversity Plus: BE3C Assay for Monokine induced gamma interferon (MIG) Biomarker Activity (AID 2283035); settings: primary human bronchial epithelial cells; actives raise or lower the signal;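 also: MIG protein measured by ELISA in BE3C cultures after 24 h of dosing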
Outline: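 Dose cells (human primary bronchial epithelial), incubate 24 h, quantify MIG by ELISA, then fit concentration–response in both directions relative to DMSO control.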

[18] = read-out: Pselectin, SELP (gene 6403); test: BSK_4H_Pselectin: BioMAP Diversity Plus: 4H Assay for Pselectin Biomarker Activity (AID 2283026); settings: primary human endothelial cells (HUVEC); actives raise or lower the signal
Outline: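 Endothelial primary cells (human umbilical vein) are dosed, incubated 24 h, and assayed for surface P-selectin by ELISA; responses in either direction are fitted relative to the DMSO negative control.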

[19] = molecular target: human Vitamin D Receptor (VDR), VDR (gene 7421) (UniProt P11473); test: ATG_VDR_TRANS: Attagene TRANS-FACTORIAL HepG2 Assay for human Vitamin D Receptor (VDR) (AID 2283022; active = hit-call score of the fitted dose curve at least 0.9, where 1 is the maximum)
human Vitamin D Receptor (VDR), VDR (gene 7421), sequence (P11473 whole entry, looked up, the tested form may be a part): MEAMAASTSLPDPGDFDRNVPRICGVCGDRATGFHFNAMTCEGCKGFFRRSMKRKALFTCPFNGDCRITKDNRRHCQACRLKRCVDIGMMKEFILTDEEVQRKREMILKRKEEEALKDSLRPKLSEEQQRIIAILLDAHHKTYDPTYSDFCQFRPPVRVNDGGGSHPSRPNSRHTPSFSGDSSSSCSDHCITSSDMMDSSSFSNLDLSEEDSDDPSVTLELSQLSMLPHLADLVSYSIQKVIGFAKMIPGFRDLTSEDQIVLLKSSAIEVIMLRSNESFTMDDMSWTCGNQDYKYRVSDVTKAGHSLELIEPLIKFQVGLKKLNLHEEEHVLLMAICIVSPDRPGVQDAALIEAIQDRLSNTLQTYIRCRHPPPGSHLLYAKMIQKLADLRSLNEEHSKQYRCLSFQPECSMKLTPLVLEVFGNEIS
Outline: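 HepG2 cells were transiently transfected with multiple GAL4-UAS reporter units, so signal reflects exogenous chimeric receptor-Gal4 activity. After 24 h compound exposure, reporter mRNA was measured by RT-PCR, fluorescent labelling and capillary electrophoresis, fitted for gain of signal versus DMSO.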

[20] = read-out: urokinase plasminogen activator (uPA), PLAU (gene 5328); test: BSK_BE3C_uPA: BioMAP Diversity Plus: BE3C Assay for urokinase plasminogen activator (uPA) Biomarker Activity (AID 2283038); settings: primary human bronchial epithelial cells; actives raise or lower the signal;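 also: uPA protein level quantified by ELISA in cell cultures; uPA read one day after compound addition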
Outline: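 Human primary bronchial epithelial cells were exposed to chemical for 24 h, then uPA levels were measured by ELISA. Responses were fitted bidirectionally against DMSO as negative control and baseline. Parallel SRB staining of total protein gauged overt cytotoxicity.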

Measured: AC50

CC/C(=C(\c1ccccc1)c1ccc(OCCN(C)C)cc1)c1ccccc1
inactive: [7] | [9]
active: [1] 8.78 µM and 8.48 µM | [2] 10.4 µM and 9.73 µM | [3] 5.32 µM and 6.55 µM | [4] 4.76 µM and 5.36 µM | [5] 6.19 µM and 8.06 µM | [6] 4.81 µM and 5.24 µM | [7] 12.6 µM | [8] 5.66 µM and 7.14 µM | [9] 4.71 µM | [10] 9.68 µM and 9.06 µM | [11] 8.4 µM and 8.08 µM | [12] 10.3 µM and 9.01 µM | [13] 9.23 µM and 20 µM | [14] 11.5 µM and 11.7 µM | [15] 8.83 µM and 6.66 µM

c1ccc(Sc2ccccc2)cc1
inactive: [2] | [6] | [9] | [17] | [15]
active: [1] 20 µM | [3] 32.3 µM | [16] 0.016 µM | [4] 37.8 µM | [5] 31.1 µM | [7] 20 µM | [8] 32.7 µM | [10] 29.9 µM | [11] 31.3 µM | [12] 30.1 µM | [13] 20 µM | [14] 28.1 µM

CCOC(=O)CCCCCCCCC(=O)OCC
not listed: [19] | [20]
inactive: all other assays above

CCOC(=O)C=Cc1ccccc1
not listed: [16] | [17] | [20]
inactive: all other assays above

C=C1CC/C=C(\C)CC[C@@H]2[C@@H]1CC2(C)C
inactive: [6] | [7] | [10] | [13] | [14] | [15]
active: [1] 30.6 µM | [2] 36.6 µM | [3] 29.8 µM | [16] 20 µM | [4] 14.5 µM | [5] 31.9 µM | [8] 33.2 µM | [9] 29.1 µM | [11] 29.8 µM | [12] 28.6 µM

C=CC(=O)OCC(CO)(COC(=O)C=C)COC(=O)C=C
active: [1] 0.303 µM | [2] 0.602 µM | [3] 0.294 µM | [4] 0.174 µM | [5] 0.566 µM | [6] 20 µM | [8] 0.964 µM | [9] 0.661 µM | [10] 0.336 µM | [11] 0.302 µM | [12] 0.818 µM | [13] 1.4 µM | [15] 2.72 µM
inactive: [7] | [14]

CC(=O)OC(C)(C)C1CC=C(C)CC1 (configuration not stated)
inactive: [1] | [2] | [6] | [7] | [13] | [14] | [15]
active: [3] 31.5 µM | [4] 38.9 µM | [5] 31 µM | [8] 30.8 µM | [9] 31.6 µM | [10] 35.4 µM | [11] 35 µM | [12] 31.5 µM

CC1=CC(C)C(C=O)C(C)C1 (configuration not stated) (tested in a mixture with another compound)
not listed: [16] | [17] | [18] | [19] | [20]
inactive: all other assays above

CCC(=O)OCC=Cc1ccccc1
not listed: [16] | [17] | [18] | [20]
inactive: all other assays above

CC(=O)CCC=C(C)CCC=C(C)C
active: [11] 28.9 µM
not listed: [16] | [17] | [18] | [19]
inactive: all other assays above

C#C[C@]1(O)CC[C@H]2[C@@H]3CCc4cc(O)ccc4[C@H]3CC[C@@]21C
active: [1] 5.33 µM | [3] 6.09 µM | [4] 9.8 µM | [5] 3.99 µM | [8] 3.93 µM
not listed: [16] | [17] | [18] | [19] | [20]
inactive: all other assays above

Reference: PubChem BioAssay (EPA / NIEHS)
